Assay [1] in a line: Quantitative High-Throughput drug screen in 47 multiple myeloma cell lines against the NCATS MIPE library collection: Delta47_JCRB cell viability assay (AID 1918925; also: nearly all actives have a fitted effect of over 45% in size). The method in brief: (§1)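 CellTiter-Glo luminescence (ATP) after 48 h compound exposure, 37C/5% CO2; 500 cells/well; MIPE 4.0 approved/investigational drugs pinned in; DMSO = 100%, media only = 0% viability.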
Assay [2] is described as follows: Quantitative High-Throughput drug screen in 47 multiple myeloma cell lines against the NCATS MIPE library collection: Karpas620_DSMZ cell viability assay (AID 1918959). Also: nearly all actives have a fitted effect of over 30% in size. The method in brief: as §1
Assay [3] in a line: Quantitative High-Throughput drug screen in 47 multiple myeloma cell lines against the NCATS MIPE library collection: KMM1_JCRB cell viability assay (AID 1918960). Also: nearly all actives have a fitted effect of over 30% in size. The method in brief: (§2)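 Luminescence from CellTiter-Glo, taken after 5 min at room temperature, reports cellular ATP as viability. Cells (500 per well) had been treated 48 h at 37 °C with MIPE 4.0 compounds, scaled between DMSO and medium-only controls.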

Assay [4] can be described thus: Quantitative High-Throughput drug screen in 47 multiple myeloma cell lines against the NCATS MIPE library collection: Karpas417_ECACC cell viability assay (AID 1918961). The settings on record: Karpas417 myeloma viability, CellTiter-Glo ATP luminescence, 48 h; viability (% of DMSO): at 45.8 µM (top of the series). The method in brief: (§3)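 Myeloma cells (500 per well) were exposed to MIPE 4.0 compounds by pin transfer and incubated 48 hours at 37C, 5% CO2. Viability was read as ATP by CellTiter-Glo luminescence, normalised to DMSO (100%) and media-only (0%) wells.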
Background: ATP-based viability assays read luminescence as a measure of living cells.

Assay [5] can be described thus: Quantitative High-Throughput drug screen in 47 multiple myeloma cell lines against the NCATS MIPE library collection: KHM11_PLB cell viability assay (AID 1918962). Also: nearly all actives have a fitted effect of over 35% in size. The method in brief: as §1
Assay [6] in a line: Quantitative High-Throughput drug screen in 47 multiple myeloma cell lines against the NCATS MIPE library collection: JIM1_ECACC cell viability assay (AID 1918964). The method in brief: as §1
A short description of assay [7]: Quantitative High-Throughput drug screen in 47 multiple myeloma cell lines against the NCATS MIPE library collection: H1112_PLB cell viability assay (AID 1918967; also: nearly all actives have a fitted effect of over 30% in size). The method in brief: as §1
Assay [8] is described as follows: Quantitative High-Throughput drug screen in 47 multiple myeloma cell lines against the NCATS MIPE library collection: Karpas25_ECACC cell viability assay (AID 1918968; also: nearly all actives have a fitted effect of over 35% in size). The method in brief: as §1
Assay [9] can be described thus: Quantitative High-Throughput drug screen in 47 multiple myeloma cell lines against the NCATS MIPE library collection: KMS27_JCRB cell viability assay (AID 1918970). Also: nearly all actives have a fitted effect of over 30% in size. The method in brief: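 Each line is seeded at 500 cells per well and treated with library compounds for 48 hours under 37 °C, 5% CO2. CellTiter-Glo is then added for 5 min at room temperature before median relative luminescence is recorded.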

The nature of assay [10]: Quantitative High-Throughput drug screen in 47 multiple myeloma cell lines against the NCATS MIPE library collection: KMS12BM_JCRB cell viability assay (AID 1918971). Also: nearly all actives have a fitted effect of over 35% in size. The method in brief:
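Relative luminescence from CellTiter-Glo served as the viability signal, referenced to DMSO-treated (100%) and cell-free medium (0%) controls. Treatment lasted 48 hours at 37C with 500 cells per well.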

Assay [11] in a line: Quantitative High-Throughput drug screen in 47 multiple myeloma cell lines against the NCATS MIPE library collection: KMS20_JCRB cell viability assay (AID 1918973). Also: nearly all actives have a fitted effect of over 45% in size. The method in brief:
as §1

The nature of assay [12]: Quantitative High-Throughput drug screen in 47 multiple myeloma cell lines against the NCATS MIPE library collection: KMS21BM_JCRB cell viability assay (AID 1918974). The following applies: ATP luminescence, 48 h; viability: at 45.8 µM (top of the series) unless noted. The method in brief:
as §1

Assay [13] is described as follows: Quantitative High-Throughput drug screen in 47 multiple myeloma cell lines against the NCATS MIPE library collection: AMO1_DSMZ cell viability assay (AID 1918927; also: nearly all actives have a fitted effect of over 30% in size). The method in brief: as §1
Assay [14] in a line: Quantitative High-Throughput drug screen in 47 multiple myeloma cell lines against the NCATS MIPE library collection: ARP1_JJKsccF8 cell viability assay (AID 1918928; also: nearly all actives have a fitted effect of over 40% in size). The method in brief:
as §2

A short description of assay [15]: Quantitative High-Throughput drug screen in 47 multiple myeloma cell lines against the NCATS MIPE library collection: JIM3_ECACC cell viability assay (AID 1918963; also: nearly all actives have a fitted effect of over 35% in size). The method in brief:
as §1

Assay [16] can be described thus: Quantitative High-Throughput drug screen in 47 multiple myeloma cell lines against the NCATS MIPE library collection: KMS12PE_JCRB cell viability assay (AID 1918972). Also: nearly all actives have a fitted effect of over 30% in size. The method in brief:
as §3

The nature of assay [17]: Quantitative High-Throughput drug screen in 47 multiple myeloma cell lines against the NCATS MIPE library collection: ARD_JJKsccE7 cell viability assay (AID 1918929). The method in brief: as §1
Assay [18] can be described thus: Quantitative High-Throughput drug screen in 47 multiple myeloma cell lines against the NCATS MIPE library collection: INA6_PLB cell viability assay (AID 1918965; also: nearly all actives have a fitted effect of over 55% in size). The method in brief: as §3
Assay [19] in a line: Quantitative High-Throughput drug screen in 47 multiple myeloma cell lines against the NCATS MIPE library collection: JJN3_DSMZ cell viability assay (AID 1918966; also: nearly all actives have a fitted effect of over 50% in size). The method in brief:
as §1

Records with an inconclusive call do not appear. Calls of active or inactive are those of the source. Calls follow the shape of the dose curve; as a rule, active = well fitted curve in the direction sought with a large enough effect; inconclusive = small, poorly fitted or top-dose-only effect, or another doubt; inactive = no such curve, though single readings can be large; an effect the other way counts as inactive or inconclusive.
Potency is read from the fitted curve at half-maximal effect.

Consider `C[C@]1(CO)CN(c2cc(C(=O)Nc3ccc4c(c3)-c3c(c(C(N)=O)nn3-c3ccc(F)cc3)CC4)c(Cl)cn2)C[C@@]1(C)CO`, for which the Potency is 9350 nM (active) in assay [1]; 1660 nM (active) in assay [2]; 209 nM (active) in [3]; 2640 nM (active) in assay [4]; 4180 nM (active) in assay [5]; 11800 nM (active) in [6]. Besides, the Potency was 11800 nM (active) in assay [7]; 14800 nM (active) in assay [8]; 5.3 nM (active) in assay [9]; 16600 nM (active) in assay [10]; 5260 nM (active) in assay [11]; 5260 nM (active) in [12].
Consider `Cc1cn2cc(C(=O)N(C)CCO)cc(N[C@@H]3CCOc4cccc(C)c43)c2n1`, for which the Potency result in [1], in assay [13], in assay [14], in assay [2], in [3] and in [15] was “inactive” each time. Besides, the Potency entry in assay [16] and in [11] was “inactive” in each case.
Take `Cc1c(NC(=O)OC[C@@H]2COCCN2)cn2ncnc(Nc3ccc4c(cnn4Cc4cccc(F)c4)c3)c12`: the Potency was 833 nM (active) in [1]; 3320 nM (active) in [13]; 11800 nM (active) in assay [17]; 18700 nM (active) in assay [2]; 14800 nM (active) in assay [3]; 1320 nM (active) in [15]. Further, the Potency is 3320 nM (active) in assay [18]; 7430 nM (active) in assay [8]; 20900 nM (active) in [9]; 18700 nM (active) in assay [16]; 1870 nM (active) in assay [11].
For the compound `Cc1cc(C(=O)N2CCN(c3cccc(Cl)c3)CC2)n(-c2ccccc2)n1`, the Potency was 833 nM (active) in assay [1]; 33.2 nM (active) in [13]; 590 nM (active) in assay [14]; 264 nM (active) in [17]; 29.6 nM (active) in assay [2]; 187 nM (active) in [3]. Further, the Potency in [5] is 418 nM (active); in assay [15] it was 418 nM (active); in [6], 11.8 nM (active); in [18], 418 nM (active); in assay [7], 833 nM (active); in [9] it was 148 nM (active). Moreover, the Potency in assay [10] was 264 nM (active); in [16] it was 743 nM (active); in assay [11] it was 209 nM (active).
On to `CC(C)c1cc(-c2n[nH]c(=O)n2-c2ccc3c(ccn3C)c2)c(O)cc1O`, for which the Potency in assay [1] was 33.2 nM (active); in assay [14], 29.6 nM (active); in assay [17] it was 16.6 nM (active); in assay [2] it was 29.6 nM (active); in assay [3], 37.2 nM (active); in [4], 16.6 nM (active). Also, the Potency in assay [15] is 26.4 nM (active); in [6] it was 14.8 nM (active); in assay [18] it was 26.4 nM (active); in assay [19], 41.8 nM (active); in assay [8], 20.9 nM (active); in [10] it was 37.2 nM (active). The values for the Potency in [16] and in [11] were 33.2 nM (active) and 29.6 nM (active), respectively.
In the case of `CCOC(=O)C1=C(C)NC2=C(C(=O)CC(C)(C)C2)C1c1ccc(-c2ccccc2)cc1` (stereo not drawn), the Potency in assay [1] was 14800 nM (active); in assay [14], 23500 nM (active); in assay [18], 26400 nM (active); in assay [19], 18700 nM (active); in assay [10], 23500 nM (active).
On to `CC1(C)CC(=O)c2c(C(F)(F)F)nn(-c3ccc(C(N)=O)c(NC4CCC(OC(=O)CN)CC4)c3)c2C1` (stereo not drawn), for which the Potency is 166 nM (active) in assay [1]; 235 nM (active) in assay [14]; 93.5 nM (active) in [17]; 264 nM (active) in assay [2]; 132 nM (active) in assay [3]; 148 nM (active) in [15]. The Potency in assay [6] is 132 nM (active); in assay [18], 118 nM (active); in assay [19], 132 nM (active); in assay [8], 187 nM (active); in [10] it was 187 nM (active); in assay [16], 132 nM (active). In assay [11], the Potency was 148 nM (active).
